Source: PubChem BioAssay
a7 integrin act – qHTS for Activators of Integrin-Mediated Alleviation for Muscular Dystrophy; alpha7betagal myoblasts, beta-gal FDG fluorescence, 48 h; Potency, µM (series often up to 38.3 µM), for inactives: top-dose activation, most hits filed as activators; hit rate 0.064% among 350,000;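 note: potency is the fitted concentration of half-maximal effect; 100% = response of the positive control SU9516; nearly all actives have a fitted effect of over 60% in size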
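Alpha7betagal+/- myoblasts (passage 13) were plated 16-24 hr, then exposed to compounds (1:260 dilution of DMSO stock) for 48 hours at 37C. After MPER lysis, β-galactosidase reporter activity was read as FDG fluorescence (ex 480/em 540) after 30 minutes.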
D3 ag – qHTS of D3 Dopamine Receptor Agonist: qHTS | D(3) dopamine receptor (Homo sapiens), P35462 | D3R DiscoveRx beta-arrestin cells, luminescence, 90 min | max activation, % | hit rate 0.58% among 410,000 | AID 652048, 2013; in the data active = max activation above about 30%; note: 0% is about no effect
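Cells at 1500/well, incubated overnight, then treated with pinned compounds (dopamine as control) for 90 min at 37 degrees C. DiscoveRx reagent added for 30 - 60 minutes at room temperature; luminescence read.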
B2AR arrestin – qHTS assay of beta-arrestin-biased ligands of beta2-adrenergic receptor | Beta-2 adrenergic receptor (Homo sapiens), P07550 | beta-arrestin recruitment to beta2AR, cell-based reporter | Potency, µM (highest dose often 46.1 µM), without a hit: top-dose activation, hits mostly activators | hit rate 0.02% among 330,000;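 note: potency is the fitted concentration of half-maximal effect; 0% = DMSO controls and full agonism = EC100 isoproterenol or metaproterenol; nearly all actives have a fitted effect of over 65% in size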
Target sequence (P07550 whole entry, looked up): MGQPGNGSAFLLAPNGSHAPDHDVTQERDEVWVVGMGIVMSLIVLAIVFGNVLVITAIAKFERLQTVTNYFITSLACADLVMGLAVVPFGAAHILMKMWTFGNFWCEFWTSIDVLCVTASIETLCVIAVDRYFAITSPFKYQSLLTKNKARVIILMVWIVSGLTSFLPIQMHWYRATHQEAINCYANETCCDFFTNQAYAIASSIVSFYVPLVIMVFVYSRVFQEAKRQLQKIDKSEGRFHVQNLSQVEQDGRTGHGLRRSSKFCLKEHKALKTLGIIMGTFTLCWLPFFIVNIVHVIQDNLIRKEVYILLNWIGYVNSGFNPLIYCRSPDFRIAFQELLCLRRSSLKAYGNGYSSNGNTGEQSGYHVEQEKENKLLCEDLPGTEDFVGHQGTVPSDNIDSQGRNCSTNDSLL
D3 antag – qHTS of D3 Dopamine Receptor Antagonist: qHTS | D3R cells, DiscoveRx beta-arrestin luminescence, antagonist mode; stronger effect = lower value | max response, negative = inhibition, % | hit rate 2.5% among 360,000 | D(3) dopamine receptor (Homo sapiens), P35462; in the data active = max response below about -50%; inconclusive = no clear call, values can overlap the other calls; note: % is set by controls: 0 for no effect and ±100 for the full control effect
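Cells expressing the human receptor were seeded at 1500 cells/well, incubated overnight at 37 degrees C in 5% CO2, then exposed to library compounds with dopamine controls for 90 minutes at 37 degrees C before luminescent detection.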
IDH1 R132H inh – qHTS for Inhibitors of mutant isocitrate dehydrogenase 1 (IDH1): qHTS | Isocitrate dehydrogenase [NADP] cytoplasmic (Homo sapiens), O75874 | IDH1-R132H enzyme, NADPH consumption, diaphorase/resazurin fluorescence | Potency, µM (highest dose often 76.6 µM), inactives show at the highest dose activity change, negative = inhibition, most hits filed as inhibitors | hit rate 0.093% among 390,000 | AID 602179, 2012; note: potency is the fitted concentration of half-maximal effect; % is set by controls: 0 for no effect and ±100 for the full control effect; nearly all actives have a fitted effect of over 65% in size
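IDH1-R132H (0.5 ug/mL) preincubated 30 min with compound, then NADPH (0.016 mM) and alpha-KG (2 mM) added; 80 min at RT, pH 7.5. Remaining NADPH coupled via diaphorase/resazurin to fluorescence (540/590 nm); concentration-response curves normalized to no-enzyme control.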
* marks the source's active call; other numbers are inactive results; u = inconclusive; x = not tested or not shown; ! = not confirmed by another sample; [ ] = another dose, or the depositor's remark. Rows were chosen to be rich in hits. Some 2.9% of all compounds tested hit in one or more screens of this group. Unless noted, calls come from the whole dose curve; as a rule, active = well fitted curve in the direction sought with a large enough effect; inconclusive = small, poorly fitted or top-dose-only effect, or another doubt; inactive = no such curve, though single readings can be large; an effect the other way counts as inactive or inconclusive.

SMILES	a7 integrin act	D3 ag	B2AR arrestin	D3 antag	IDH1 R132H inh
O=C(NCCc1ccccc1)c1ccc(CSc2nc3ccncc3n2Cc2cccc(F)c2)cc1	x	-23	x	x	-12%
CC(C)c1cnc2c(c1SCC(=O)Nc1cccc([N+](=O)[O-])c1)c(=O)n(C)c(=O)n2C	x	-8	x	x	9%
CCc1nnc(NC(=O)c2ccc(Cl)c(S(=O)(=O)N3CCc4ccccc43)c2)s1	-24%	2	0%	97	-1%
O=C(Cn1cc(C(=O)c2ccco2)c2ccccc21)Nc1ccccc1C(F)(F)F	x	-7	x	x	-7%
Cc1ccc(CN2CCN(CC(=O)N=Nc3c(O)[nH]c4ccccc34)CC2)cc1	-8%	-17	0%	-90*	6%
Cc1cc(C)cc(-n2nnc(-c3nc(-c4ccc5c(c4)OCO5)no3)c2C)c1	x	9	x	x	-11%
COc1cc(C(C)=O)ccc1OCC(=O)N1CCC(Cc2ccccc2)CC1	-8%	2	x	10	0%
O=C(c1ccc(Cl)cc1)N1CCN(c2cccc3[nH]ccc23)CC1	-12%	3	0%	5	3%
COC(=O)c1ccc(N2CCN(CCNC(=O)Nc3ccc(OC)cc3)CC2)cc1	7%	-1	0%	-25	2%
FC(F)(F)c1cnc(NNC(=S)Nc2ccccc2)c(Cl)c1	9%	-17	x	-92*	-7%
CC(C)Sc1nc(N)c2c3c(sc2n1)CN(C)CC3	-9%	-14	0%	-58*	-2%
CCCCn1nnnc1C(C1CC1)N1CCN(C/C=C/c2ccccc2)CC1 (configuration not stated)	x	-13	x	-137*	x
Cn1c(C(=O)NCCN2CCN(Cc3ccccc3)CC2)cc2c(=O)n(C)c3ccccc3c21	0%	-14	0%	-93*	-2%
OC(COc1ccc2c(c1)OCO2)CN1CCN(c2ccccc2)CC1 (configuration not stated)	14%	14	0%	-63*	-4%
Cc1ccc(C(=O)NNc2cc(N3CCCC3)nc(N3CCCC3)n2)cc1	3%	-9	0%	-52*	-10%
CN(CCCNC(=O)C1CCCN(S(=O)(=O)c2cnc[nH]2)C1)c1ccccc1 (configuration not stated)	-7%	2	0%	-8	-2%
CCC(=O)Nc1cccc(-c2nnc(SCC(=O)NCc3ccco3)n2C)c1	15%	-10	0%	5	2%
Cc1cc(OCC(=O)NC(C)C)ccc1Cl	4µM*	6	0%	-1	0%
C#CCNC(=O)C[C@@H]1C[C@@]2(C(=O)OC)CCCCC=C2N(Cc2ccc(Cl)cc2Cl)C1=O	x	4	x	23	x
N#Cc1ccccc1OCCCNC1CCCC1	-24%	-4	0%	-80*	0%
Cc1cc(=O)[nH]c2nnc(SCC(=O)Nc3ccc(OC(F)(F)F)cc3)n12	x	47*	x	x	-13%
COc1ccc(-c2nc3cnccn3c2NCc2ccccc2)cc1SC1CCCCC1	-15%	40*	-1%	97	-10%
O=C1CCN(Cc2ccccc2)C=C1c1ccc(Cl)cc1	19%	-3	0%	0	5%
Nc1nc(N2CCN(C/C=C/c3ccccc3)CC2)nc2ccccc12	-9%	-15	0%	-64*	-1%
C=CS(=O)(=O)N(Cc1ccccc1Br)[C@H](CO)CC(C)C	0%	0	x	-81*	-6%[38.3 µM]
SMILES	a7 integrin act	D3 ag	B2AR arrestin	D3 antag	IDH1 R132H inh
Cc1cc(C)cc(NS(=O)(=O)c2ccc(NC(=S)NC(=O)c3cccs3)cc2)c1	-27%	-18	0%	-84*	3%
CC1(C)CC(C(CCN(Cc2ccccc2)C(=O)c2ccco2)c2ccc(F)cc2)CCO1 (configuration not stated)	8%	48*	0%	35	-25%
c1ccc(COc2ccc(-c3csnn3)cc2)cc1	23%	-1	0%	-61*	1%
COc1cc(CCC(=O)N2CCN(c3cccc(C)c3C)CC2)cc(OC)c1OC	-25%	7	0%	-14	7%
O=S(=O)(c1ccc(Cl)cc1)c1nnn2c1nc(NCc1cccs1)c1sccc12	x	13	x	x	8%
CC1(Oc2cccc(C#N)c2)CCN(Cc2csc3ccccc23)C1 (configuration not stated)	x	-25	x	-81*	x
Cc1ccc(Nc2c(-c3ccccn3)nc3ccc(C)cn23)cc1	-44%	-29	0%	-78*	-4%
COc1ccc(OC)c(-n2c(SCC(=O)Nc3cc(C)on3)nnc2-c2c[nH]c3ccccc23)c1	5%	-6	0%	-51*	-6%
CCc1ccc(CN2CCN(c3ncccn3)CC2)cc1	-1%	61*	-1%	u	0%
COc1cc(C(CC(=O)Nc2cccc(C(C)=O)c2)N2Cc3ccccc3C2=O)cc(OC)c1OC (configuration not stated)	x	-4	x	x	-12%
CN1CCC/C1=C/C=C1\SC(=S)NC1=O	20%	-12	-1%	-64*	3%
O=C(OCC#CCNc1nnc(-c2cccc3ccccc23)o1)c1cccs1	x	x	0%	x	x
CC(C(O)c1ccc(O)cc1)N1CCC(Cc2ccccc2)CC1 (configuration not stated)	x	-91	-1%	-88*!	-1%
COc1ccccc1C(=O)NC(=O)Nc1ccc(-n2nc(C(F)(F)F)cc2C(F)(F)F)cc1	x	-9	x	x	1%
O=C(OCC1CCCO1)c1ccc2c(c1)N(Cc1ccccc1F)C(=O)c1ccccc1S2(=O)=O (configuration not stated)	x	0	x	x	-6%
COC(=O)c1c(NC(=O)c2ccccc2)sc(Cc2ccccc2)c1C	13%	0	0%	4	2%
COc1ccccc1NC(=O)Nc1nc(C(N)C2CCCCC2)cs1 (configuration not stated)	x	-17	x	u	x
COc1ccc2nc(N(CCN(C)C)C(=O)/C=C/c3cccs3)sc2c1	0%	-12	1%	-1	-4%
COc1ccccc1CNC(=O)Cn1ccsc1=N	-18%	-14	4%	25	9%
CCOC(=O)c1ccc(NC(=O)c2nc[nH]c2C(=O)NC)cc1	8%	49*	0%	24	-4%
COc1cc(NC(=O)c2ccco2)c(OC)cc1NC(=O)CSc1ncc(-c2ccc(F)cc2)[nH]1	-19%	31*	0%	41	3%
c1ccc(-c2cccs2)nc1	13%	-15	0%	-3	-5%
Cc1ccc(S(=O)(=O)N/N=C/c2ccc3nccnc3c2)cc1	12%	52*	0%	u	-13%
COc1ccc(CNCCS(=O)(=O)NC2CCCC2)cc1	1%	-41	-1%	-25	6%
O=C(Cn1c(=O)n(-c2cccc(Cl)c2)c(=O)c2sc3ccccc3c21)N1CCCC1	x	4	x	x	1%
